Reference: the supplement of paper PMC12808144
Unmarked numbers belong to inactive results.

Tests used:
Mel-DCC-11 = experiment: cell viability relative to DMSO control (fraction of DMSO control); higher = less cytotoxic, active = 0.5 or less; details: 1 µM; 120 h
Summary of the method: (§1)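 The screen used 384-well plates acoustically pre-spotted with 315 approved anti-cancer drugs from TargetMol, each at 1 µM in duplicate. Into each well went 40 µl of cells, 2500 NHEM-hTERT immortalized melanocytes or 1500 of patient-derived Mel-DCC-11 or its resistant subline Mel-DCC-11-R, and plates were kept 120 h, with the subline also tested alongside 8 µM of its selecting drug. Readout was by ATPlite 1step luminescence. Viability values were normalised to vehicle-treated controls and averaged between duplicates.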

NHEM-hTERT = experiment: as above; details: 1 µM; 120 h
Summary of the method: as §1

Mel-DCC-11-R = experiment: cell viability relative to DMSO control (fraction of DMSO control); higher = less cytotoxic, active = 0.8 or less; details: 1 µM, 120 h
Summary of the method: as §1

Row | SMILES | cell viability (Mel-DCC-11) | cell viability (NHEM-hTERT) | cell viability (Mel-DCC-11-R; vemurafenib co-treatment 0 µM) | cell viability (Mel-DCC-11-R; vemurafenib co-treatment 8 µM)
1 | O=[N+]([O-])c1cncn1CCN1CCOCC1 [Nimorazole] | 1.13 | 1.14 | 1.02 | 1.08
2 | O=C(O)CCc1nc2ccccc2[nH]1 [Procodazole] | 1.38 | 1.02 | 1.09 | 1
3 | Cl.NNc1nncc2ccccc12 [Hydralazine hydrochloride] | 1.17 | 1.12 | 1.03 | 1.19
4 | CCS(=O)(=O)N1CC(CC#N)(n2cc(-c3ncnc4[nH]ccc34)cn2)C1 [Baricitinib] | 1.14 | 1.07 | 1 | 1.22
5 | COc1ccc(C(Cl)=C(c2ccc(OC)cc2)c2ccc(OC)cc2)cc1 [Chlorotrianisene] | 0.717 | 0.795 | 0.86 | 0.833
6 | CC/C(=C(\c1ccc(O)cc1)c1ccc(OCCNC)cc1)c1ccccc1 [(E/Z)-Endoxifen] | 1.05 | 0.88 | 1.15 | 1.14
7 | N#Cc1ccnc(N2C(=O)CC[C@H]2C(=O)N(c2cncc(F)c2)[C@H](C(=O)NC2CC(F)(F)C2)c2ccccc2Cl)c1 [Ivosidenib] | 1.32 | 1.27 | 1.25 | 1.06
8 | CO[C@@]12[C@H](COC(N)=O)C3=C(C(=O)C(C)=C(N)C3=O)N1C[C@@H]1N[C@@H]12 [Mitomycin C] | 1.76 | 0.685 | 1.6 | 0.859
9 | c1cn2cc(-c3ccc4cn[nH]c4c3)nc(Nc3ccc(N4CCOCC4)cc3)c2n1 [Entospletinib] | 0.988 | 0.558 | 0.904 | 0.877
10 | [Cl][Pt+2][Cl] [Cisplatin] | 1.12 | 1.04 | 1.08 | 1.28
11 | CCCCCOC(=O)Nc1nc(=O)n([C@@H]2O[C@H](C)[C@@H](O)[C@H]2O)cc1F [Capecitabine] | 1.18 | 1.14 | 1.04 | 1.11
12 | CCCCCCCCCCCCCC(=O)[O-].CCCCCCCCCCCCCC(=O)[O-].N[C@@H]1CCCC[C@H]1N.[Pt+2] [Miriplatin] | 1.11 | 1.03 | 1.04 | 1.03
13 | O=c1cc(-c2ccc(O)cc2)oc2cc(O)cc(O)c12 [Apigenin] | 1.07 | 1.09 | 0.972 | 0.991
14 | CO[C@H]1C[C@@H]2CC[C@@H](C)[C@@](O)(O2)C(=O)C(=O)N2CCCC[C@H]2C(=O)O[C@H]([C@H](C)C[C@@H]2CC[C@@H](OCCO)[C@H](OC)C2)CC(=O)[C@H](C)/C=C(\C)[C@@H](O)[C@@H](OC)C(=O)[C@H](C)C[C@H](C)/C=C/C=C/C=C/1C [Everolimus] | 1.35 | 0.964 | 1.57 | 0.834
15 | CN(C)C(=N)N=C(N)N.Cl [Metformin hydrochloride] | 1.03 | 1.07 | 0.843 | 1.08
16 | O=c1ccn([C@@H]2O[C@H](CO)[C@@H](O)[C@H]2O)c(=O)[nH]1 [Uridine] | 1.11 | 1.05 | 0.931 | 1.09
17 | CC(COc1ccccc1)N(CCCl)Cc1ccccc1.Cl (centres undefined) [Phenoxybenzamine hydrochloride] | 1.18 | 1.13 | 1 | 1.15
18 | CC(=O)O[C@]1(C(C)=O)CC[C@H]2[C@@H]3CCC4=CC(=O)CCC4=C3[C@@H](c3ccc(N(C)C)cc3)C[C@@]21C [Ulipristal acetate] | 1.31 | 0.967 | 1.13 | 1.04
19 | CN(C)C(=O)COC(=O)Cc1ccc(OC(=O)c2ccc(N=C(N)N)cc2)cc1.CS(=O)(=O)O [Camostat mesilate] | 1.03 | 0.975 | 1.1 | 1.21
20 | COc1c(OCCCN2CCOCC2)ccc2c1N=C(NC(=O)c1cnc(N)nc1)N1CCN=C21 [Copanlisib] | 0.966 | 0.829 | 0.671 (active) | 0.254 (active)
21 | Oc1c(I)cc(Cl)c2cccnc12 [Clioquinol] | 0.864 | 0.798 | 0.866 | 0.847
